What all share (format): functional
Test [1] concerns the target Solute carrier family 2, facilitated glucose transporter member 1 (Homo sapiens) (UniProt P11166). The test is described as follows: ST_JUDE_LEISH: Cytotoxicity at 2uM final concentration against transgenic Leishmania Mexicana promastigotes LmGLUT1 that are glucose transport deficient and complemented with the human glucose transporter GLUT1. Activity is measured by DNA content using SYBR green in vitro.

The target in test [2] is Hexose transporter 1 (Plasmodium falciparum) (UniProt O97467). As to the kind of experiment: ST_JUDE_LEISH: Cytotoxicity at 2uM final concentration against transgenic Leishmania Mexicana promastigotes LmPfHT that are glucose transport deficient and complemented with the Plasmodium falciparum hexose transporter. Activity is measured by DNA content using SYBR green in vitro.

The target in test [3] is Glucose transporter (Leishmania mexicana) (UniProt O61059). The test is described as follows: ST_JUDE_LEISH: Cytotoxicity at 2uM final concentration against transgenic Leishmania Mexicana promastigotes LmGT2 that are glucose transport deficient and complemented with the L. Mexicana glucose transporter 2. Activity is measured by DNA content using SYBR green in vitro.

We go through 37 compounds from ChEMBL document CHEMBL3433997, “St. Jude Leishmania screening dataset” (2016).

Molecules are shown by their SMILES.

Chain of Solute carrier family 2, facilitated glucose transporter member 1 (Homo sapiens) (P11166 whole entry): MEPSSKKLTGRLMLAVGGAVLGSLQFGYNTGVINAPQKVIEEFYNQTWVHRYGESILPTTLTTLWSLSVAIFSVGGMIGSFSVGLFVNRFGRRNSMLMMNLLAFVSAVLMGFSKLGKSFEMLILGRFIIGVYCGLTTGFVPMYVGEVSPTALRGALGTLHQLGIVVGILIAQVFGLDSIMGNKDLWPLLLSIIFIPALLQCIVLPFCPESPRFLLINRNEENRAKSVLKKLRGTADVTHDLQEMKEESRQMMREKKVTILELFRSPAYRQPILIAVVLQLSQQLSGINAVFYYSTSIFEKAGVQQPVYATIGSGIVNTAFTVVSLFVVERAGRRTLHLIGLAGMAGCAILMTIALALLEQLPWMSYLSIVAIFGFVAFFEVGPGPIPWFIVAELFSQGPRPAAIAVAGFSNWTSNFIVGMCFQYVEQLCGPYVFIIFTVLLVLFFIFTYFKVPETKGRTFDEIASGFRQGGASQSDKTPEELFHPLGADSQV

For orientation: inhibition means the relative decrease from the control value, in per cent. As to `COc1cc2nc(Nc3ccc4c(cnn4Cc4ccccc4)c3)nc(Nc3ccc4c(cnn4Cc4ccccc4)c3)c2cc1OC`, the inhibition turned out to be 2.6% in test [1], 2.44% in test [2] and 0.51% in test [3].
Regarding `Cc1cc(C(F)(F)F)n2nc(C(=O)N(Cc3cncn3Cc3cccc(F)c3)CC3CC3)cc2n1`, the inhibition is -0.1% in test [1], -0.07% in test [2] and 2.14% in test [3].
With `O=C(Nc1ccc(OC2CCN(Cc3ccc(F)cc3)CC2)c(Cl)c1)c1ccc(F)cc1`, the inhibition in test [1] is 2.58%; in test [2], 3.52%; in test [3], 7.21%.
With `COc1cccc(-c2nn(C)c3sc(C(=O)NCCN(C)Cc4ccccc4)cc23)c1`, the inhibition in test [1] was 2.97%; in test [2] it was -0.73%; in test [3], 2.24%.
`Cc1cc(N[C@@H](Cc2ccccc2)C(=O)NCCOc2ccccc2)nc(NCc2ccccc2C)n1`: the values for the inhibition in test [1], in test [2] and in test [3] were 7.28%, 7.01% and 4.21%, respectively.
The corresponding values for `CCOc1cccc(C(=O)Nc2ccc(-c3nc4ccccc4[nH]3)cc2)c1` are 4.46%, 3.79% and 3.58%.
The corresponding values for `O=C(NC1CCN(CCN2CCC(c3c[nH]c4ccccc34)CC2)CC1)c1ccc(-c2ccc(C(F)(F)F)cc2)cc1` are 59%, 19.8% and 30.2%.
As to `O=S(=O)(Nc1cccc(CCN2CCCCC2CCN2CCCC2)c1)c1ccc(-c2ccccc2)cc1` (stereo unspecified), the inhibition is 2.86% in test [1], -0.3% in test [2] and -2.73% in test [3].
The corresponding values for `O=C(NC1CCN(Cc2ccccc2)CC1)c1cccc(Nc2nc(-c3ccccc3)cs2)c1` are 9.1%, 8.88% and 2.09%.
Taken in the same sequence, the figures for `CC(CNC(=O)C(c1cc2ccccc2o1)N1CCN(C(c2ccccc2)c2ccccc2)CC1)c1ccccc1` (stereo unspecified) were 3.49%, 3.31% and 3.92%.
On to `O=S(=O)(Nc1ccc(CCN2CCC(N3CCCCC3)CC2)cc1)c1ccc(Cl)cc1`, for which the values for the inhibition in test [1], in test [2] and in test [3] were 1.32%, 2.6% and 2.94%, respectively.
The corresponding values for `CCCCCN1CCCCC(NS(=O)(=O)c2ccc(C(=O)Nc3cccc(C(F)(F)F)c3)cc2)C1` (stereo unspecified) are 6.68%, 5.05% and 3.25%.
Regarding `OC(CNCc1ccccc1OCc1ccccc1)c1cccc(Cl)c1` (stereo unspecified), the figures for the inhibition in test [1], in test [2] and in test [3] were 5.6%, 4.24% and 5.2%, respectively.
As for `CN1CCC(c2csc3ccc(NC(=O)Nc4ccc(-c5ccncc5)c5ccccc45)cc23)CC1`, the inhibition is -0.99% in test [1], 0.65% in test [2] and 2.4% in test [3].
Consider `COc1ccc2nc3cc(Cl)ccc3c(Nc3ccc(Sc4ccc(Nc5c6ccc(Cl)cc6nc6ccc(OC)cc56)cc4)cc3)c2c1`, for which the inhibition in test [1] was 3.47%; in test [2], 4.48%; in test [3], 3.6%.
The corresponding values for `Cc1ccc(O)cc1Nc1ccnc2ccc(-c3csc(CNCCN4CCOCC4)n3)cc12` are 3.28%, 2.25% and 1.59%.
Taken in the same sequence, the figures for `OC(CNCc1ccccc1OCc1ccccc1)c1cccc(C(F)(F)F)c1` (stereo unspecified) were 15.1%, 11.6% and 10.8%.
For `Nc1cccc(-c2ccc3ccnc(N)c3c2)c1`, the values for the inhibition in test [1], in test [2] and in test [3] were 3.63%, 4.39% and 3.35%, respectively.
Taken in the same sequence, the figures for `O=C(Nc1cc(F)cc(F)c1)N1CCOC(CCN2CCC(c3ccccc3)CC2)(c2ccc(Cl)c(Cl)c2)C1` (stereo unspecified) were 4.27%, 2.5% and 2.87%.
As to `O=C(NCc1ccc(Cl)c(Cl)c1)c1ccc(-c2nc3ccc(F)cc3[nH]2)cc1`, the inhibition in test [1] is 12.4%; in test [2], 11.1%; in test [3] it was 11.6%.
Taken in the same sequence, the figures for `CC(=NNC(=N)N)c1ccc2ccc3ccccc3c2c1` were 0.27%, 1.38% and 0.74%.
In the case of `Fc1cc(Cl)ccc1Nc1ccnc2cc(-c3scnc3CNCCN3CCOCC3)ccc12`, the figures for the inhibition in test [1], in test [2] and in test [3] were 2.02%, 1.16% and 0.33%, respectively.
The corresponding values for `COc1ccc(S(=O)(=O)Nc2cc(Br)cc3c2OCCC3)cc1N1CCN(C(=O)C(Cl)(Cl)Cl)CC1` are -1.16%, -1.14% and -0.3%.
In the case of `c1ccc(-c2nc(Nc3ccncc3)sc2-c2ccccc2)cc1`, the inhibition in test [1] came to 4.18%; in test [2], 4.94%; in test [3], 1.21%.
The corresponding values for `CC(C)(C)c1ccc(NC(=O)c2cccc(CN3CCCN(Cc4ccsc4)CC3)c2)cc1` are 5.17%, 1.84% and 1.41%.
Regarding `Cc1ccc(-n2c(=O)c3cccnc3n2CC(=O)Nc2cccc(C)c2C)cc1`, the results for the inhibition in test [1], in test [2] and in test [3] were 8.07%, 5.98% and 7.74%, respectively.
Taken in the same sequence, the figures for `COc1ccc(-c2nc(NCc3ccccc3)c3cc(OC)c(OC)cc3n2)cc1` were 10.8%, 12.1% and 4.38%.
The corresponding values for `NC1CCN(Cc2ccc(-c3cccc(-c4nc5ccccc5[nH]4)c3)cc2)C1` (stereo unspecified) are 5.49%, 5.29% and 5.76%.
The corresponding values for `N=C1NC(=N)N(OCCCCCCON2C(=N)NC(=N)NC2C=Cc2ccccc2)C(C=Cc2ccccc2)N1` (stereo unspecified) are 1.73%, 2.16% and 10.7%.
Take `C(=N\Nc1nccc2sc(-c3cccnc3)cc12)/c1ccncc1`: the inhibition in test [1] came to 5.3%; in test [2] it was 5.29%; in test [3] it was 1.98%.
On to `CC(=O)Nc1ccc(C(=O)Nc2ccc(-c3cccc(-c4nc5ccccc5[nH]4)c3)cc2)cn1`, for which the inhibition was 0.89% in test [1], 0.79% in test [2] and -0.56% in test [3].
As to `COc1cc(CCOc2c(C)nc(N)nc2N)cc(OC)c1OC`, the inhibition in test [1] is -0.69%; in test [2], 0.7%; in test [3], -0.41%.
Consider `COc1ccc(CNc2nc(NCc3ccc(C(F)(F)F)cc3)c3cc(OC)c(OC)cc3n2)cc1OC`, for which the inhibition turned out to be 20.1% in test [1], 19.9% in test [2] and 14.3% in test [3].
The corresponding values for `Clc1ccccc1CNc1noc(-c2sccc2Br)n1` are 0.33%, 2.84% and 1.17%.
Consider `COc1ccc(-c2cc(C(=O)N[C@@H](CC3CCCCC3)C(=O)NCCN3CCCC3)ccc2O)cc1`, for which the inhibition came out at 0.33% in test [1], 1.9% in test [2] and 1.32% in test [3].
Taken in the same sequence, the figures for `CCCCCCc1cc2cc(-c3csc(C=Cc4ccccc4)n3)c(=O)oc2cc1O` were 9.95%, 10.6% and 9.7%.
The corresponding values for `COc1ccc2nccc([C@@H](O)CN3CCC(NCc4ccc5c(c4)N(C)C(=O)CO5)CC3)c2c1` are 0.27%, 0.25% and 0.03%.
